{"source": "the supplement of paper PMC11732987", "about": "“Enantioselective OTUD7B fragment discovery through chemoproteomics screening and high-throughput optimisation” (Communications Chemistry, 2025)", "assay_in_all_cases": "log2 ratio of Biotin-Ahx-Ub-VS probe labelling (fragment/DMSO); higher = less target engagement (more negative = stronger competition), active = hit call of the paper (q ≤ 0.05, log2 ratio ≤ -1)", "details_in_all_cases": "compound concentration: 200 uM; treatment time: 3 h", "key": {"OTUD6B": {"target": "T1, OTUD6B (UniProt Q8N6M0)", "T1 sequence (whole entry)": "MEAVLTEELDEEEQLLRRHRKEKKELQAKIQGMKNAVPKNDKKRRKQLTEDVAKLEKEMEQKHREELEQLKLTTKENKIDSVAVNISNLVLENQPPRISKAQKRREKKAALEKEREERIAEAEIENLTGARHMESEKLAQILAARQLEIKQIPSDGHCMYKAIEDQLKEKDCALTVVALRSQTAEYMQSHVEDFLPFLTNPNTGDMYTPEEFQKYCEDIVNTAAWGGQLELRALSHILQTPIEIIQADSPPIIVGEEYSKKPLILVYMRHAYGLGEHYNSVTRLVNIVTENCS", "outline": "(§1)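 HEK293T lysate (495 µg per sample, in Tris/CHAPS/IGEPAL buffer with protease inhibitors) was treated in triplicate with fragment at 200 µM or with DMSO for 3 h. It was then treated with Biotin-Ahx-Ub-VS (0.5 µM final) for 1 h. Labelled DUBs were NeutrAvidin-enriched, digested with LysC and trypsin, and run by diaPASEF LC-MS/MS. Spectronaut label-free quantities were global-median-normalised. Values are average log2 ratios fragment/DMSO by unpaired t-test, using proteins with ≥2 unique peptides.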"}, "OTUD7B": {"target": "T2, OTUD7B (UniProt Q6GQQ9)", "T2 sequence (whole entry)": "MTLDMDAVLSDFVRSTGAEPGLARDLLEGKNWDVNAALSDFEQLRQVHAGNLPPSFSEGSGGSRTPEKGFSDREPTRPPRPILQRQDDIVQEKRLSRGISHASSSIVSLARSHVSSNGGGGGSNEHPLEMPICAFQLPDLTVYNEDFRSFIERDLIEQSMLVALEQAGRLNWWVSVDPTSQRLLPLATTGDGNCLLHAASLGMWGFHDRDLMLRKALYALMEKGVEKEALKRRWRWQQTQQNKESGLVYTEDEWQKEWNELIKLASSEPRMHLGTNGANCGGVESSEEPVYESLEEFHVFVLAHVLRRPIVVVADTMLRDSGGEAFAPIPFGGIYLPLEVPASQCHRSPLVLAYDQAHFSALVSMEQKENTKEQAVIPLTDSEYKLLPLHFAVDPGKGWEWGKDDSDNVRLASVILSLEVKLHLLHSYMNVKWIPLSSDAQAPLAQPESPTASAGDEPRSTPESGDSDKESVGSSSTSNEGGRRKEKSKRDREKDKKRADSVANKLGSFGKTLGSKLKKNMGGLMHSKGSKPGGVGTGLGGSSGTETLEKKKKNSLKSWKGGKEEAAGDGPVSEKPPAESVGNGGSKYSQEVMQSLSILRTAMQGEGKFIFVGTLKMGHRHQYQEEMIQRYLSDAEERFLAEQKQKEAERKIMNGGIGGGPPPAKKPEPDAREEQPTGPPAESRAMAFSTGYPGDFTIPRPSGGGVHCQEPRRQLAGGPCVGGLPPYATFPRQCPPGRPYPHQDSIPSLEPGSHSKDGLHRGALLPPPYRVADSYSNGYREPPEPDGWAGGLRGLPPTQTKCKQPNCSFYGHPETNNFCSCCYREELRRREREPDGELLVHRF", "outline": "as §1"}, "PRPF8": {"target": "PRPF8 (UniProt Q6P2Q9)", "outline": "as §1"}, "PSMD7": {"target": "T3, PSMD7 (UniProt P51665)", "T3 sequence (whole entry)": "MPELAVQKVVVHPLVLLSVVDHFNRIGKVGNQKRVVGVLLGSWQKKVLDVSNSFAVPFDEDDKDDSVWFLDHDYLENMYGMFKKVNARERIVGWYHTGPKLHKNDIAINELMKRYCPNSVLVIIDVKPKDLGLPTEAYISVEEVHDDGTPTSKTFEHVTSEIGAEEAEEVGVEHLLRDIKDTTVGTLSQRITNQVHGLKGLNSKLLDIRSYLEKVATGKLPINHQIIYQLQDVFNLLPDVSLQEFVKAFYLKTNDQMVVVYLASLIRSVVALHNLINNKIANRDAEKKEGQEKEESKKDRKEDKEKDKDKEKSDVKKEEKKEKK", "outline": "as §1"}, "UCHL1": {"target": "UCHL1 (UniProt P09936)", "sequence (P09936 whole entry, looked up)": "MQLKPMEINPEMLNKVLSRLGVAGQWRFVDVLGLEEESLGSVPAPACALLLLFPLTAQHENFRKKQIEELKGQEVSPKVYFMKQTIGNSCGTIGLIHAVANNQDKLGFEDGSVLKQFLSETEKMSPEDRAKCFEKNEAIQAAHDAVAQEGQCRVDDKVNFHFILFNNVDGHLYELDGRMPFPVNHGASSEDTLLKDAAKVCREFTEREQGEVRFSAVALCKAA", "outline": "as §1"}, "UCHL3": {"target": "T4, UCHL3 (UniProt P15374)", "T4 sequence (whole entry)": "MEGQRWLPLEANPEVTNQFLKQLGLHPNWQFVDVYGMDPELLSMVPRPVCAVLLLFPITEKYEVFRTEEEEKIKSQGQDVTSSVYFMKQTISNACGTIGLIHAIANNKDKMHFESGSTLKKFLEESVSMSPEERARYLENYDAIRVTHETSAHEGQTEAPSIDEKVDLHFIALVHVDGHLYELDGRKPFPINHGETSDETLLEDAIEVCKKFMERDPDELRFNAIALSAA", "outline": "as §1"}, "UCHL5": {"target": "T5, UCHL5 (UniProt Q9Y5K5)", "T5 sequence (whole entry)": "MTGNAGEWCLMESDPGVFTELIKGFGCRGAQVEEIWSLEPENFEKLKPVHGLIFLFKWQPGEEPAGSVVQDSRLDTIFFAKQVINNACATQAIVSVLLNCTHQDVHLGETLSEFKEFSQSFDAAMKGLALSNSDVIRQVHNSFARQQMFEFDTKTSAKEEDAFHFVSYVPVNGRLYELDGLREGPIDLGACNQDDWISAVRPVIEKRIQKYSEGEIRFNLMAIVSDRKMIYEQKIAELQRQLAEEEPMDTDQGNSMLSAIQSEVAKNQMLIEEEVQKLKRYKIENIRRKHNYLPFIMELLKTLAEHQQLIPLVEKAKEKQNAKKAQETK", "outline": "as §1"}, "USP10": {"target": "USP10 (UniProt Q14694)", "sequence (Q14694 whole entry)": "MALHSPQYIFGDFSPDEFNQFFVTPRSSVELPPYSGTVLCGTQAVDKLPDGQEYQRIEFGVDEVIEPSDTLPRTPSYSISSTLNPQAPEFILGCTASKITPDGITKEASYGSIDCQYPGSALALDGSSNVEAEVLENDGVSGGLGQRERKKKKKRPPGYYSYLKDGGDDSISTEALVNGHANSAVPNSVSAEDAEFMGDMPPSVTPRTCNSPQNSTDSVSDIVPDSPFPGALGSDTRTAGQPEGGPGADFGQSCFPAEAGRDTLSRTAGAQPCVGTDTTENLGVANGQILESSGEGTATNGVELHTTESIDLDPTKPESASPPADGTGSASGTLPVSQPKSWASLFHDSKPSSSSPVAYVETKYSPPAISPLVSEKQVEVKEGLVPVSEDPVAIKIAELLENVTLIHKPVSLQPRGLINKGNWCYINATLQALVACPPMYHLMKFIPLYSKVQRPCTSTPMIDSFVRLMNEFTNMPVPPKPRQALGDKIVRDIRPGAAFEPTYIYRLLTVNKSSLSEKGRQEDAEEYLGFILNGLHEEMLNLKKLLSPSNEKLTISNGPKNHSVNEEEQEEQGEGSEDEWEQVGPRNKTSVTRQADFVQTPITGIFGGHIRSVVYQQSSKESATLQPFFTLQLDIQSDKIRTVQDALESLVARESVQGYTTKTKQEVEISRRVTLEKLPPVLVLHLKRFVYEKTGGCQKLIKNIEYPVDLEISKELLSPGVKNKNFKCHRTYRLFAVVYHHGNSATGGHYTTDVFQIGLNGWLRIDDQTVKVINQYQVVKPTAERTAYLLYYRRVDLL", "outline": "as §1"}, "USP15": {"target": "T6, USP15 (UniProt Q9Y4E8)", "T6 sequence (whole entry)": "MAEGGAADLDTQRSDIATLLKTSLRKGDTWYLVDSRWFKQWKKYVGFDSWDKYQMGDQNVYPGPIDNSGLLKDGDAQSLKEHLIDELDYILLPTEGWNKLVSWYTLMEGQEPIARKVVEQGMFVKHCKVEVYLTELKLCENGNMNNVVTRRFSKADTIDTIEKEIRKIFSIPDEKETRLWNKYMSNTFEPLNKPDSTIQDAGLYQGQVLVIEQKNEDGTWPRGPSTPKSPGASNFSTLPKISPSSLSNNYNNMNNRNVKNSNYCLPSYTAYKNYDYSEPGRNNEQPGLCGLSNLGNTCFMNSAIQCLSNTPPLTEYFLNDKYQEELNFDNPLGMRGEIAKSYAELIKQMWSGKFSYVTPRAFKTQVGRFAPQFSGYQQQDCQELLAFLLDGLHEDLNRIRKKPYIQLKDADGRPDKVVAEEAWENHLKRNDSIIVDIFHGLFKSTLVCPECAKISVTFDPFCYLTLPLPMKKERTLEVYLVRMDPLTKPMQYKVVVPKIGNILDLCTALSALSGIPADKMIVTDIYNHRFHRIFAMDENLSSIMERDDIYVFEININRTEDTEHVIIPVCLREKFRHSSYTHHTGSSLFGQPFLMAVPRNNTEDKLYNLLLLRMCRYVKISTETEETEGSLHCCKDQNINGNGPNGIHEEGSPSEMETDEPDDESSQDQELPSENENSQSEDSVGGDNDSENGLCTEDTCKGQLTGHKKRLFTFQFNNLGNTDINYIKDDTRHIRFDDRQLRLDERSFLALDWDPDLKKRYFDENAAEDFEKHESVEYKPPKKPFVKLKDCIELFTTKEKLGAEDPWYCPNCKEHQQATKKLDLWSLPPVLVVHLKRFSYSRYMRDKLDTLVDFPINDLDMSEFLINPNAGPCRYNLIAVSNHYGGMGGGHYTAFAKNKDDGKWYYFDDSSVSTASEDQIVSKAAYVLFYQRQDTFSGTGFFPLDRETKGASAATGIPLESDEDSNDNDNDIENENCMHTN", "outline": "as §1"}, "USP16": {"target": "USP16 (UniProt Q9Y5T5)", "sequence (Q9Y5T5 whole entry, looked up)": "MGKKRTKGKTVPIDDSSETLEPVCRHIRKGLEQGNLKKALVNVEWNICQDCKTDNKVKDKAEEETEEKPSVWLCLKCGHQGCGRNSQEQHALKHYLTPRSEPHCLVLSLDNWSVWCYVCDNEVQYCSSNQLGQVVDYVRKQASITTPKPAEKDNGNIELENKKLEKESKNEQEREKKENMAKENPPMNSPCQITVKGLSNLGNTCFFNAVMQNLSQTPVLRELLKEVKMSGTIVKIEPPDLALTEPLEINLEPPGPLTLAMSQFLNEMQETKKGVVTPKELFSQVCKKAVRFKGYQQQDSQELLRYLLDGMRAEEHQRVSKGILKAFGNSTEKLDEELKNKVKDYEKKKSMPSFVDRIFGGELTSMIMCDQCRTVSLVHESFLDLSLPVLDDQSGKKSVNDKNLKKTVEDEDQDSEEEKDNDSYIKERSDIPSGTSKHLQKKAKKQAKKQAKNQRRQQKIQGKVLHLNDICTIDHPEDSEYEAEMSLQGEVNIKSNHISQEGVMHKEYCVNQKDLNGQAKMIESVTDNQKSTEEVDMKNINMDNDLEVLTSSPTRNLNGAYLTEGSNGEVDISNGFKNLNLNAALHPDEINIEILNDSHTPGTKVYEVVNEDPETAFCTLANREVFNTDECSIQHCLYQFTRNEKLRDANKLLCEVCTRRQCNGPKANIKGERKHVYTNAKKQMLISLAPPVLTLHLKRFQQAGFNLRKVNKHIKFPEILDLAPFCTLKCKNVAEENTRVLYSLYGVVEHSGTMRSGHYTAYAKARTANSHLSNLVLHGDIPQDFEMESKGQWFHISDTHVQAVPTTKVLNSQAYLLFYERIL", "outline": "as §1"}}, "note": "A number with no mark means an inactive call."}
{"smiles": "CC(NC(=O)CCl)c1cccc2ccccc12", "note": "(stereo not given)", "values": [{"measurement": "log2 ratio of Biotin-Ahx-Ub-VS probe labelling", "setting": "OTUD6B", "value": -0.00256}, {"measurement": "log2 ratio of Biotin-Ahx-Ub-VS probe labelling", "setting": "OTUD7B", "value": "-1.46 (active)"}, {"measurement": "log2 ratio of Biotin-Ahx-Ub-VS probe labelling", "setting": "PRPF8", "value": -0.109}, {"measurement": "log2 ratio of Biotin-Ahx-Ub-VS probe labelling", "setting": "PSMD7", "value": 0.0463}, {"measurement": "log2 ratio of Biotin-Ahx-Ub-VS probe labelling", "setting": "UCHL1", "value": "-1.35 (active)"}, {"measurement": "log2 ratio of Biotin-Ahx-Ub-VS probe labelling", "setting": "UCHL3", "value": "-1.96 (active)"}, {"measurement": "log2 ratio of Biotin-Ahx-Ub-VS probe labelling", "setting": "UCHL5", "value": -0.585}, {"measurement": "log2 ratio of Biotin-Ahx-Ub-VS probe labelling", "setting": "USP10", "value": -0.00367}, {"measurement": "log2 ratio of Biotin-Ahx-Ub-VS probe labelling", "setting": "USP15", "value": -0.21}, {"measurement": "log2 ratio of Biotin-Ahx-Ub-VS probe labelling", "setting": "USP16", "value": 0.303}]}
